# Test results published in ChEMBL document CHEMBL4513216, “Probing the Open Global Health Chemical Diversity Library for Multistage-Active Starting Points for Next-Generation Antimalarials” (ACS Infect Dis, 2020).
# The campaign covered roughly 68,000 compounds. About 2,700 (4%) showed an effect of 50% or more. The sample as a whole holds a higher share of strong results than the screen did.
# Test system: Plasmodium berghei
# Assay: Screen against P. berghei liver stage (PbLuc), transformed with Luciferase, at 2uM
# Assay type: functional, HepG2
# Settings: tested at 2 uM
row,Compound,INHIBITION
1,Cc1nc(=O)c(CC(=O)N2C[C@H]3CC[C@@H](C2)N(CC2CCC2)C3)c(C)[nH]1,25.47%
2,CC1CCN(C(=O)C(C)n2cc(Br)cn2)CC1 (configuration not stated),20.8%
3,CC(C)NC(=O)N1CCN(CC2CC2)CC2(CNC(=O)C2)C1 (configuration not stated),13.38%
4,Clc1ccccc1C1CN(CCc2ccncc2)CCO1 (configuration not stated),-35.92%
5,CC(NC(N)=O)C(=O)N1CCCN(Cc2nccn2C(C)C)CC1 (configuration not stated),-7.5%
6,Cc1cc(C)c(CNC(=O)NCCOc2ccc3c(c2)CCC3)c(=O)[nH]1,14.11%
7,Cc1nn(C)cc1CN1CCCC(n2c(=O)oc3ccc(Cl)cc32)C1 (configuration not stated),13.17%
8,COC(=O)c1c(C(F)(F)F)cnc(OC)c1Cl,53.54%
9,COCCN(Cc1nc2c(cnn2C)c(=O)[nH]1)C(C)COC (configuration not stated),20.57%
10,O=C(NC[C@]12COC[C@H]1CN(Cc1ccncc1)C2)c1ccco1,-5.65%
11,CNC(=O)N1CC[C@H]2N(C)CC[C@@]2(C(=O)Nc2ccccc2)CC1,62.13%
12,CCc1n[nH]c(SCC(=O)N2CCc3[nH]nc(C4CCC4)c3C2)n1,23.45%
13,O=S(=O)(c1ccc(Cl)s1)N1CCCn2ncnc21,-49.84%
14,Cc1nc2cc(O)nn2c(C)c1CCC(=O)N(C)Cc1ccccc1,37.41%
15,CC(Cn1cccn1)NCC(=O)NC1(C#N)CCCCC1 (configuration not stated),51.14%
16,Cc1nc(-n2nc(C3CC3)cc2NC(=O)C(C)C)[nH]c(=O)c1C,55.52%
17,Cc1nc(N)sc1C(=O)N1CCCC(c2nccn2CCCN(C)C)C1 (configuration not stated),29.02%
18,COCCN1CCc2ncnc(NC(C)C)c2CC1,3.6%
19,Cc1ccn(CCC(=O)NCc2ccc(C)o2)n1,19.49%
20,CC1CCN(C(=O)Cn2cc(I)cn2)CC1,66.74%
21,CS(=O)(=O)c1cccc(S(=O)(=O)NC(=O)CC2CCCCC2)c1,-20.19%
22,CC(C)CC(=O)N1CC(=O)N(Cc2ccco2)CC(O)C1 (configuration not stated),-6.69%
23,CS(=O)(=O)c1nccn1Cc1ccncc1,-52.32%
24,CCN(Cc1nnnn1C1CC1)c1cc(C)ccc1C,55.43%
25,Cn1ccc(C(=O)NC2CCC23CCN(C(=O)c2ccncc2)CC3)c1 (configuration not stated),-33.11%
26,CCN1C[C@H]2C3(CCN(C(C)=O)CC3)CC[C@@]2(C(=O)N(C)C)C1,17.47%

row,Compound,INHIBITION
1,CS(=O)(=O)CCCNC1(c2cccc(Cl)c2)CCCC1,17.2%
2,COc1ccc(C2=Nn3c(CN)nnc3-c3ccccc3C2)cc1,42.64%
3,Cc1ccccc1C(C(=O)N(C)Cc1cnn(C)c1)N(C)C (configuration not stated),-15.75%
4,COCC(NC(=O)c1cc(NC(C)=O)ccc1Cl)c1ccccn1 (configuration not stated),29.13%
5,COCCN1C(=O)CC(N2CCN(c3ccc(F)cc3)CC2)C1=O (configuration not stated),39.9%
6,CC(=O)NCCC1CCCCN1S(=O)(=O)c1cccc(F)c1 (configuration not stated),50.91%
7,CNC(=O)c1cccnc1NCc1ccc(-n2cccn2)cc1,-6.98%
8,Cc1cc(NC(=O)NCC(O)c2ccc(F)cc2)n(C)n1 (configuration not stated),50.75%
9,COC(=O)[C@@H]1Cc2ncn(C)c2CN1S(=O)(=O)Cc1ccccc1,26.55%
10,CC1CCN(CC(=O)N(C)CCc2noc(C3CC3)n2)C1=O (configuration not stated),27.73%
11,Cc1ccc(N2CCCC(NCc3cccc4c3OCCO4)C2)nn1 (configuration not stated),15.13%
12,COc1ccc2c(c1)CC(C1CCOCC1)N(C(=O)c1ccn(C)n1)C2 (configuration not stated),15.61%
13,CN(C)c1ccc(C(=O)N2CCCN(Cc3cscn3)CC2)nn1,-11.33%
14,O=C(C1CC(=O)N(c2ccccc2Br)C1)N1CCCCCC1 (configuration not stated),57.51%
15,O=C1COC2(CCN(Cc3cccs3)CC2)CN1c1cncnc1,25.58%
16,Fc1ccc(-c2nc(CN3CCOC(Cn4cccn4)C3)co2)cc1 (configuration not stated),-17.31%
17,COc1ccc2c(c1)OCC(CNC(=O)c1ccncc1)C2 (configuration not stated),31.38%
18,CCn1nccc1CNc1nc(N)nc2c1nc(C)n2C,14.79%
19,O=C(c1cn(-c2ccccc2)nn1)N1CCCC(n2cccn2)C1 (configuration not stated),-3.05%
20,Cc1cc(C(=O)N2CCCC2)ccc1NCc1nc(CC(C)C)no1,58.05%
21,CCS(=O)(=O)N1CCC2(CN(c3cc(OC)ncn3)C2)C1,35.37%
22,O=C(Nc1cc(-c2ccccc2)on1)N1CCN(CCO)CC1,45.19%
23,Cc1nc(C)c(S(=O)(=O)NC(=O)c2ccoc2)s1,44.86%
24,c1coc(CN2CCn3c(CN4CCOCC4)nnc3C2)c1,8.99%
25,COCC(=O)N1CCC2(COCc3cnc(-c4ccccc4)nc32)C1 (configuration not stated),-22.64%
26,CC1Oc2c(cccc2C(=O)N2CCN(CC(C)(C)O)CC2)NC1=O (configuration not stated),-34.12%
